Laboratory results published in the supplement of paper PMC11172423.

Each compound was assayed on Madurella mycetomatis MM55 (assay: growth relative to untreated control; higher = less inhibition, active = 20 or less). Conditions: 25 µM.
Experimental: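 Hyphal fragments of M. mycetomatis MM55 or F. senegalensis CBS197.79 in RPMI 1640/MOPS were exposed to each MMV COVID Box or Global Health Priority Box compound at 100 or 25 µM for 7 days at 37 °C. Viability was read with MTS (490 nm, M. mycetomatis) or resazurin (600 nm, F. senegalensis), background-corrected with a medium-only control and expressed as % growth relative to the untreated growth control. Inhibition of more than 80% was taken as growth inhibition.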

SMILES	growth
CCOC(=O)CC(SP(=S)(OC)OC)C(=O)OCC (stereo not given)	128% (inactive)
COP(=S)(OC)Oc1nc(Cl)c(Cl)cc1Cl	88.5% (inactive)
CN1C(=O)C(C(=O)Nc2ccc(Cl)c(Cl)c2)C(=O)N(C)C1=O	56% (inactive)
FC(F)(F)c1cc(Cl)cc(Nc2nc3cnc(OC4CCC4)cc3n2[C@@H]2CCNC2)c1	79.6% (inactive)
CN/C(=N\[N+](=O)[O-])NCc1cnc(Cl)s1	112% (inactive)
C=C(C)[C@H]1Cc2c(ccc3c2O[C@@H]2COc4cc(OC)c(OC)cc4[C@@H]2C3=O)O1	7.57% (active)
N#Cc1nn(-c2c(Cl)cc(C(F)(F)F)cc2Cl)c(N)c1S(=O)C(F)(F)F (stereo not given)	120% (inactive)
CC(C)(C)Nc1cc2c(cn1)nc(Nc1cc(Cl)cc(C(F)(F)F)c1)n2C1CCNC1 (stereo not given)	8.45% (active)
C[C@@H]1C[C@@H]([C@H](O)CC2CC(=O)NC(=O)C2)C(=O)[C@@H](C)C1	31.4% (inactive)
CN(C)CCn1c(Nc2cc(Cl)cc(C(F)(F)F)c2)nc2cnc(NC3CCC3)cc21	80.9% (inactive)
CC1(C)C(/C=C(\Cl)c2ccc(Cl)cc2)C1C(=O)OC(C#N)c1ccc(F)c(Oc2ccccc2)c1 (stereo not given)	119% (inactive)
CC[C@@H]1CCC[C@H](O[C@H]2CC[C@H](N(C)C)[C@@H](C)O2)[C@@H](C)C(=O)C2=C[C@@H]3[C@@H](C=C(C)[C@@H]4C[C@@H](O[C@@H]5O[C@@H](C)[C@H](OC)[C@@H](OC)[C@H]5OC)C[C@@H]34)[C@@H]2CC(=O)O1.CC[C@@H]1CCC[C@H](O[C@H]2CC[C@H](N(C)C)[C@@H](C)O2)[C@@H](C)C(=O)C2=C[C@@H]3[C@@H](C=C[C@@H]4C[C@@H](O[C@@H]5O[C@@H](C)[C@H](OC)[C@@H](OC)[C@H]5OC)C[C@@H]34)[C@@H]2CC(=O)O1	133% (inactive)
COC(=O)N(C(=O)N1CO[C@@]2(C(=O)OC)Cc3cc(Cl)ccc3C2=N1)c1ccc(OC(F)(F)F)cc1	46.3% (inactive)
CCOP(=S)(OCC)Oc1nc(Cl)c(Cl)cc1Cl	142% (inactive)
COc1ccc(Cc2nccc3cc(OC)c(OC)cc23)cc1OC	78% (inactive)
CC(C)=CC1C(C(=O)OCN2C(=O)C3=C(CCCC3)C2=O)C1(C)C (stereo not given)	85.9% (inactive)
CN(c1cc(NC(=O)c2ccc(F)cc2)ccn1)C1CCN(Cc2cccc(F)c2)CC1	5.69% (active)
CC(F)c1ncnc(NCCc2ccc(OC(F)(F)F)cc2)c1Cl (stereo not given)	11% (active)
CCS(=O)c1c(C#N)nn(-c2c(Cl)cc(C(F)(F)F)cc2Cl)c1N (stereo not given)	91.7% (inactive)
ClC1=C(Cl)[C@@]2(Cl)[C@H]3C[C@@H](Cl)[C@H](Cl)[C@H]3[C@@]1(Cl)C2(Cl)Cl	104% (inactive)

Same assay, conditions: 100 µM

SMILES	growth
CCOC(=O)CC(SP(=S)(OC)OC)C(=O)OCC (stereo not given)	131% (inactive)
COP(=S)(OC)Oc1nc(Cl)c(Cl)cc1Cl	106% (inactive)
CN1C(=O)C(C(=O)Nc2ccc(Cl)c(Cl)c2)C(=O)N(C)C1=O	10.4% (active)
FC(F)(F)c1cc(Cl)cc(Nc2nc3cnc(OC4CCC4)cc3n2[C@@H]2CCNC2)c1	64% (inactive)
CN/C(=N\[N+](=O)[O-])NCc1cnc(Cl)s1	127% (inactive)
C=C(C)[C@H]1Cc2c(ccc3c2O[C@@H]2COc4cc(OC)c(OC)cc4[C@@H]2C3=O)O1	9.11% (active)
N#Cc1nn(-c2c(Cl)cc(C(F)(F)F)cc2Cl)c(N)c1S(=O)C(F)(F)F (stereo not given)	86.5% (inactive)
CC(C)(C)Nc1cc2c(cn1)nc(Nc1cc(Cl)cc(C(F)(F)F)c1)n2C1CCNC1 (stereo not given)	7.09% (active)
C[C@@H]1C[C@@H]([C@H](O)CC2CC(=O)NC(=O)C2)C(=O)[C@@H](C)C1	3.56% (active)
CN(C)CCn1c(Nc2cc(Cl)cc(C(F)(F)F)c2)nc2cnc(NC3CCC3)cc21	104% (inactive)
CC1(C)C(/C=C(\Cl)c2ccc(Cl)cc2)C1C(=O)OC(C#N)c1ccc(F)c(Oc2ccccc2)c1 (stereo not given)	119% (inactive)
CC[C@@H]1CCC[C@H](O[C@H]2CC[C@H](N(C)C)[C@@H](C)O2)[C@@H](C)C(=O)C2=C[C@@H]3[C@@H](C=C(C)[C@@H]4C[C@@H](O[C@@H]5O[C@@H](C)[C@H](OC)[C@@H](OC)[C@H]5OC)C[C@@H]34)[C@@H]2CC(=O)O1.CC[C@@H]1CCC[C@H](O[C@H]2CC[C@H](N(C)C)[C@@H](C)O2)[C@@H](C)C(=O)C2=C[C@@H]3[C@@H](C=C[C@@H]4C[C@@H](O[C@@H]5O[C@@H](C)[C@H](OC)[C@@H](OC)[C@H]5OC)C[C@@H]34)[C@@H]2CC(=O)O1	91.5% (inactive)
COC(=O)N(C(=O)N1CO[C@@]2(C(=O)OC)Cc3cc(Cl)ccc3C2=N1)c1ccc(OC(F)(F)F)cc1	115% (inactive)
CCOP(=S)(OCC)Oc1nc(Cl)c(Cl)cc1Cl	111% (inactive)
COc1ccc(Cc2nccc3cc(OC)c(OC)cc23)cc1OC	83.4% (inactive)
CC(C)=CC1C(C(=O)OCN2C(=O)C3=C(CCCC3)C2=O)C1(C)C (stereo not given)	127% (inactive)
CN(c1cc(NC(=O)c2ccc(F)cc2)ccn1)C1CCN(Cc2cccc(F)c2)CC1	9.07% (active)
CC(F)c1ncnc(NCCc2ccc(OC(F)(F)F)cc2)c1Cl (stereo not given)	10.1% (active)
CCS(=O)c1c(C#N)nn(-c2c(Cl)cc(C(F)(F)F)cc2Cl)c1N (stereo not given)	92.4% (inactive)
ClC1=C(Cl)[C@@]2(Cl)[C@H]3C[C@@H](Cl)[C@H](Cl)[C@H]3[C@@]1(Cl)C2(Cl)Cl	130% (inactive)
